Records with an inconclusive call do not appear. Entries that show only a call come without a potency. Active and inactive are the calls of the source. Calls come from the whole dose curve; as a rule, active = well fitted activation curve with a large enough effect in the repeat runs; inconclusive = weak or mixed curves; inactive = flat fitted curve, though single readings scatter.
Potency is the fitted concentration of half-maximal effect.

A short description of this assay: A CellTox Green Cytotoxicity Assay to monitor cytotoxicity in HepG2 cells - 24 hour (AID 1224878). Note: nearly all actives have a fitted effect of over 45% in size. Conditions: CellTox Green fluorescence; series mostly up to 76.8 µM. The text has this:
National Center for Advancing Translational Sciences [NCATS]
NIH Chemical Genomics Center [NCGC]
U.S. Environmental Protection Agency [EPA]
National Institutes of Environmental Health Sciences [NIEHS]
National Toxicology Program [NTP]
Cell-based models are critical for drug discovery. Determining the natural cytotoxic effects resulting from test compounds is an essential research activity. A CellTox Green Cytotoxicity Assay to monitor cytotoxicity in real time of continues cell culture during 40 hours of the compound treatment was used to screen Tox21 10K library compounds in HepG2 cells. CellTox Green Cytotoxicity Assay is a nonlytic, homogeneous, biofluorescent method to measure cytotoxicity in cell culture after experimental manipulation. The assay system uses a proprietary asymmetric cyanine dye that is excluded from viable cells but preferentially stains the dead cell's DNA. […] Viable cells produce no appreciable increases in fluorescence. Therefore, the fluorescence signal produced by the binding interaction with dead cell DNA is proportional to cytotoxicity.
The mixture of HepG2 cell suspension and reagents were dispensed at 600cells/6 ul/well in 1536-well tissue culture treated black solid bottom plates using a Multidrop dispenser. After the assay plates were incubated at a 37 C/5% CO2 incubator for 5 hours, 23 nL of compounds dissolved in DMSO, positive and negative controls was transferred to the assay plate by a pintool work station. The plates were incubated at 37 C for 40 hours. The fluorescence intensity were measured at 0h, 8h, 16h, 24h, 32h and 40h time points using ViewLux plate reader during compound treatment.
As to `CCOP(=S)(Oc1cnc(C(C)(C)C)nc1)OC(C)C` (stereo not given), the Potency entry was “inactive”. The value for `C=CCC1=C(C)[C@@H](OC(=O)[C@@H]2[C@@H](C=C(C)C)C2(C)C)CC1=O` was 49 µM (active). Consider `CC(C(=O)c1ccccc1)N(C)C` (stereo not given), for which the Potency result is “inactive”. Then `C[N+](=O)[O-]`, with “inactive”; and `CC(C=O)Cc1ccc2c(c1)OCO2` (stereo not given), with “inactive”; and `C[C@]12CC[C@H]3[C@@H](CCC4=CC(=O)CC[C@@]43C)[C@@H]1CC[C@@H]2C(=O)O`, with “inactive”. The value for `ClC(Cl)(Cl)C(Cl)(Cl)Cl` was “inactive”. `COc1cc(OC)nc(Oc2cccc(Oc3nc(OC)cc(OC)n3)c2C(=O)O)n1`: the Potency entry was “inactive”. Then `OCCSCSCCO`, with “inactive”. Then `CC(=O)[C@H]1CC[C@H]2[C@@H]3CC[C@H]4C[C@H](O)CC[C@]4(C)[C@H]3C(=O)C[C@]12C`, with “inactive”.

With `OC(Cn1cncn1)(c1ccc(F)cc1)c1ccccc1F` (stereo not given), the Potency entry was “inactive”. Then `COC(=O)c1ccccc1S(=O)(=O)NC(=O)N(C)c1nc(C)nc(OC)n1`, with “inactive”. With `Nc1cc(Cl)ccc1O`, the Potency result was “inactive”. Then `C=C(C)CN(CC)c1c([N+](=O)[O-])cc(C(F)(F)F)cc1[N+](=O)[O-]`, with “inactive”; and `[Cl][Sn]([Cl])([Cl])[Cl]`, with “inactive”. Consider `C[C@]1(O)CC[C@H]2[C@@H]3CCC4=CC(=O)CC[C@]4(C)[C@@]3(F)[C@@H](O)C[C@@]21C`, for which the Potency result is “inactive”.

In the case of `NC(=O)c1cc([N+](=O)[O-])cc([N+](=O)[O-])c1`, the Potency entry is “inactive”. The value for `COC(C)(C)C` was “inactive”. `COc1cccc2c1cc([N+](=O)[O-])c1c(C(=O)O)cc3c(c12)OCO3`: the Potency is 21.9 µM (active). Then `C[C@]12CC[C@H]3[C@@H](CC=C4C[C@@H](O)CC[C@@]43C)[C@@H]1CC[C@@H]2O`, with “inactive”. As to `N#Cc1c(Cl)cccc1Cl`, the Potency result was “inactive”. Then `CC(C)NCC(O)c1ccc(N)c(C#N)c1` (stereo not given), with “inactive”; and `CC(C)(C)OC(=O)c1ncn2c1[C@@H]1CCCN1C(=O)c1c(Br)cccc1-2`, with “inactive”; and `CCC(=O)c1ccccc1`, with “inactive”.

For `CCc1cc2c(s1)-n1c(C)nnc1CN=C2c1ccccc1Cl`, the Potency entry was “inactive”. On to `COc1cc(C[C@@H](C)N)c(OC)cc1C`, for which the Potency entry was “inactive”.

Regarding `COc1cc(OC)nc(Sc2cccc(Cl)c2C(=O)O)n1`, the Potency entry is “inactive”.

`CCCCOC(=O)[C@@H](C)Oc1ccc(Oc2ccc(C#N)cc2F)cc1`: the Potency entry was “inactive”.

Consider `O=[N+]([O-])c1cccc2cccnc12`, for which the Potency entry is “inactive”. With `CCC(Cl)[N+](=O)[O-]` (stereo not given), the Potency result is “inactive”. For the compound `Nc1cc2c3c(c1)C(c1ccccc1)=N[C@@H](NC(=O)c1cccnc1)C(=O)N3CC2`, the Potency result was “inactive”.

On to `Cc1cc(C)nc(Nc2ccccc2)n1`, for which the Potency entry is “inactive”. Then `CCN(CC)c1nc(C)cc(OP(=S)(OC)OC)n1`, with “inactive”. Take `CN(C)CCc1ccc(O)cc1`: the Potency entry was “inactive”.

Consider `N#CCCC#N`, for which the Potency result was “inactive”. The value for `CCOC(=O)/C=C(C)/C=C/C[C@@H](C)CCCC(C)C` was “inactive”; that for `CCC(C)(C)c1cc(-n2nc3ccccc3n2)c(O)c(C(C)(C)CC)c1` was “inactive”. As to `CCOP(=S)(OCC)SCSP(=S)(OCC)OCC`, the Potency entry was “inactive”. The value for `CNCC(=O)c1ccc(O)c(O)c1` was “inactive”. Then `CCCCCCI`, with “inactive”.

The values are drawn from PubChem BioAssay (Tox21).
